Assay results: ChEMBL document CHEMBL4513146, “CO-ADD screening of Karazin Kharkiv National University (Ukraine) compounds”
Results with a measured potency or affinity are listed apart.

Tests used:
[1] = tested on: Staphylococcus aureus; settings: Concentration 32 ug.mL-1;; ASSAY_TEST Inhibition of Bacterial Growth; detection method Absorption (OD600); MEDIA CAMHB; plate type 384well; NBS; CORNING #3640; time 18 hr
[2] = tested on: Escherichia coli; settings: Concentration 32 ug.mL-1;; ASSAY_TEST Inhibition of Bacterial Growth; detection method Absorption (OD600); MEDIA CAMHB; plate type 384well; NBS; CORNING #3640; time 18 hr

Row | SMILES | Inhibition [1] [%] | Inhibition [2] [%]
1 | COc1ccc2[nH]cc(C(=O)CSc3nnc4c(=O)n(-c5cccc(Cl)c5C)ccn34)c2c1 | 18.84 | 2.67
2 | Cc1ccc(-c2ccc3nn(Cc4c(F)cccc4Cl)c(=O)n3n2)cc1 | 14.3 | -0.36
3 | COc1cc(OC)c(NC(=O)Cn2nc3c(Oc4cccc(C)c4C)nccn3c2=O)cc1Cl | 1.15 | -3.57
4 | Cc1cc(C)c(NC(=O)CSc2nnc3c4cc(-c5ccccc5)nn4ccn23)c(C)c1 | 6.45 | -2.49
5 | CCc1cccc(NC(=O)Cn2nc3ccc(SC(C)C)nn3c2=O)c1 | 3.75 | -0.03
6 | Cc1nnc2c(SCC(=O)Nc3ccc(Br)cc3F)nc3ccccc3n12 | 1.94 | -10.05
7 | CCc1nnc2c(S(=O)(=O)N(Cc3ccc(OC)c(F)c3)c3ccccc3)cccn12 | 14.47 | 1.05
8 | COc1cc(OC)c(NC(=O)Cn2nc3c(Sc4cccc(C)c4)nccn3c2=O)cc1Cl | 10.36 | -1.94
9 | Cc1ccc(N(Cc2ccc(F)cc2)S(=O)(=O)c2ccc3nnc(C)n3c2)cc1 | 0.5 | -5.57
10 | COc1cccc(-n2ccn3c(SCc4ccc(F)cc4)nnc3c2=O)c1 | 5.89 | -10.24
11 | CSc1cccc(NC(=O)Cn2nc3c(Oc4ccccc4C)nccn3c2=O)c1 | 6.72 | -2.85
12 | CCCc1nnc2c(=O)n(CC(=O)N3CCCc4ccccc43)c3ccccc3n12 | 2.88 | -3.24
13 | COc1ccc(-c2cc3c4nnc(SCC(=O)Nc5cc(Cl)ccc5C)n4ccn3n2)cc1 | -1.91 | -8.79
14 | COc1ccc(C)cc1NC(=O)Cn1nc2c3cc(-c4ccc(Cl)cc4)nn3ccn2c1=O | 8.09 | 3.41
15 | CCOC(=O)c1ccc(NC(=O)Cn2nc3c(N4CCOCC4)nccn3c2=O)cc1 | 2.06 | -3.52
16 | O=S(=O)(c1ccc2nncn2c1)N(Cc1ccccc1F)c1cccc(F)c1 | -5.69 | -18.72
17 | COc1ccc(NC(=O)CSc2nnc3c(=O)n(-c4ccccc4OC)ccn23)cc1Cl | 16.85 | -0.75
18 | Cc1ccc(NC(=O)Cn2nc3c(SC4CCCCC4)nccn3c2=O)c(Br)c1 | 0.51 | -5.93

Row | SMILES | Inhibition [1] [%] | Inhibition [2] [%]
19 | COc1ccc(NC(=O)Cn2nc3nc(Nc4ccc(F)cc4)ccn3c2=O)cc1F | -2.83 | -10.06
20 | Cc1nnc2ccc(S(=O)(=O)N(Cc3cccc(F)c3)c3ccc(Cl)cc3)cn12 | 9.42 | -6.55
21 | CSc1cccc(NC(=O)Cn2nc3ccc(C(=O)NCc4ccccc4)cn3c2=O)c1 | 5.85 | -2.4
22 | Cc1cccc(NC(=O)Cn2nc3ccc(-c4ccc(Cl)cc4)nn3c2=O)c1 | 7.34 | -1.37
23 | COc1ccc(C(=O)CSc2nnc3c(=O)n(-c4ccc(F)c(F)c4)ccn23)cc1 | 14.04 | -0.82
24 | O=C(Cn1nc2ccc(Sc3cccc(F)c3)nn2c1=O)NCc1ccc(C(F)(F)F)cc1 | 12.64 | -0.57
25 | O=C(Cn1nc2c3cc(-c4ccc(Cl)cc4)nn3ccn2c1=O)NC1CCCC1 | -0.6 | -3.32
26 | Cc1ccc(-n2ccn3c(=O)n(Cc4ccc(F)cc4)nc3c2=O)cc1C | 10.94 | -2.15
27 | CCOc1ccc(NC(=O)Cn2nc3c(Oc4ccc(C)cc4)nccn3c2=O)cc1 | 5.72 | -4.41
28 | O=S(=O)(c1ccc2nncn2c1)N(Cc1cccc(F)c1)c1ccc(F)c(F)c1 | 3.37 | -6.8
29 | CCc1nnc2c(=O)n(CC(=O)Nc3ccc(NC(C)=O)cc3)c3ccccc3n12 | 1.89 | -3.04
30 | Cc1ccc(-c2ccc3nn(CC(=O)Nc4ccc(Br)cc4F)c(=O)n3n2)cc1 | 3.77 | -3
31 | COc1cc(NC(=O)Cn2nc3c4c5c(sc4ncn3c2=O)CCCC5)cc(OC)c1OC | 7.91 | -3.63
32 | COc1cccc(-c2nc(CSc3nc4ccccc4n4c(C(C)C)nnc34)c(C)o2)c1OC | 5.27 | -1.56
33 | Cc1ccc2c(c1)N(C(=O)Cn1nc3ccc(SCc4ccc(Cl)cc4)nn3c1=O)CCO2 | 2.18 | -5.63
34 | O=C(CSc1nnc2c(=O)n(-c3ccccc3)ccn12)Nc1ccc(F)cc1 | 5.78 | -2.43
35 | Cc1ccc(Sc2nccn3c(=O)n(CC(=O)Nc4cc(Cl)ccc4C)nc23)c(C)c1 | -0.43 | -11.77
